Measurements taken from article PMC7862700, “An all-to-all approach to the identification of sequence-specific readers for epigenetic DNA modifications on cytosine”.

Experiments:
Assay in all cases: DAPPL (digital affinity profiling via proximity ligation, sequencing); 10 mM Tris-HCl pH 7.5, 50 mM NaCl, 1 mM DTT, 4% glycerol, room temperature, 30 min; GST-TFs on glutathione beads, 16-mer random dsDNA library, 0.1% formaldehyde crosslink after washing; high values mean tight binding
Settings in all cases: protein: recombinant; tags: N-terminal GST; dsDNA, one strand shown
[1] = target: T1, FLI1 (Homo sapiens, UniProt Q01543 1-452)
T1 sequence: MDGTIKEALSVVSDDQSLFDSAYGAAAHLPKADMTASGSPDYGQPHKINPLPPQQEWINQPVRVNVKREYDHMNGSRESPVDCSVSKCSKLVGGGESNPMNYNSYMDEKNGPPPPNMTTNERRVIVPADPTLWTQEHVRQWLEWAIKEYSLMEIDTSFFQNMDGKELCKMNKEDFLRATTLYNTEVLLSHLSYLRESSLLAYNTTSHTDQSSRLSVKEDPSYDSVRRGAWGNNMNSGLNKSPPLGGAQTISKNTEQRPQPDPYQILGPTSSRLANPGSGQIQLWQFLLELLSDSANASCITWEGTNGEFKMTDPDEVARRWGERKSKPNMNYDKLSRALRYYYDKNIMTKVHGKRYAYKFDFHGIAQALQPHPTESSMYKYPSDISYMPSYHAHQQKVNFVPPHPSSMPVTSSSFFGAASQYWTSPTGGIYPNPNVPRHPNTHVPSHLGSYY
In short: (§1)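 Each value of binding signal is a hexamer's read frequency for a factor divided by the same hexamer's frequency in the tag-only sample. Barcoded, bead-captured GST fusions of human transcription factors made in yeast were pooled with that sample and incubated with 200 nmole of a random double-stranded 16-mer DNA library in Tris/NaCl/DTT/glycerol buffer at room temperature for 30 min. Washing, 0.1% formaldehyde crosslinking, proximity ligation, PCR and Illumina NextSeq500 sequencing followed.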

[2] = target: T2, ELK1 (Homo sapiens, UniProt P19419 1-428)
T2 sequence: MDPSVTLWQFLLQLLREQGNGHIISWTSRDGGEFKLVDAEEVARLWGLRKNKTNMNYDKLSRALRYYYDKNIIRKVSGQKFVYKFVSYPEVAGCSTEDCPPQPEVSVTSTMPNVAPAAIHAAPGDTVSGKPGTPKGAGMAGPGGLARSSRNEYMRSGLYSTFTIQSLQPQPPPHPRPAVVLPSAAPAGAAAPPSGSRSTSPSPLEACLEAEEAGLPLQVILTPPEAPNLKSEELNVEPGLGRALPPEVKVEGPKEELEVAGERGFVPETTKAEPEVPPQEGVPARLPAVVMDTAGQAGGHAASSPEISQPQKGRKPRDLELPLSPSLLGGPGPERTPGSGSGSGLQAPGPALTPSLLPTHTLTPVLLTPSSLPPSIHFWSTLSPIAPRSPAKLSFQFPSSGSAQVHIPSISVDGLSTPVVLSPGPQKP
In short: as §1

[3] = target: T3, GABPA (Homo sapiens, UniProt Q06546 1-454)
T3 sequence: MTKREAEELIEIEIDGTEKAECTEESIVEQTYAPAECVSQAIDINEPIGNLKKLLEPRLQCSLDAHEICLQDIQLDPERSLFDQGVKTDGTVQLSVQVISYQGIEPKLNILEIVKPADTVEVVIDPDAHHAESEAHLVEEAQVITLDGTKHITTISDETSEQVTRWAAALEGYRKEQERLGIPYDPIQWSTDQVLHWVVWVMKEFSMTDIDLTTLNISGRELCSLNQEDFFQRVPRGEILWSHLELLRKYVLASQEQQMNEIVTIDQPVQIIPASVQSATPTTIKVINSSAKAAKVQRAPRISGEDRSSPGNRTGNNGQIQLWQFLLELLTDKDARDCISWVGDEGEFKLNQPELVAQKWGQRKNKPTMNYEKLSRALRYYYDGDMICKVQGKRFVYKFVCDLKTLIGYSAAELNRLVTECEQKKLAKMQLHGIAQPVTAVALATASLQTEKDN
In short: as §1

[4] = target: T4, ERG (Homo sapiens, UniProt P11308 1-479)
T4 sequence: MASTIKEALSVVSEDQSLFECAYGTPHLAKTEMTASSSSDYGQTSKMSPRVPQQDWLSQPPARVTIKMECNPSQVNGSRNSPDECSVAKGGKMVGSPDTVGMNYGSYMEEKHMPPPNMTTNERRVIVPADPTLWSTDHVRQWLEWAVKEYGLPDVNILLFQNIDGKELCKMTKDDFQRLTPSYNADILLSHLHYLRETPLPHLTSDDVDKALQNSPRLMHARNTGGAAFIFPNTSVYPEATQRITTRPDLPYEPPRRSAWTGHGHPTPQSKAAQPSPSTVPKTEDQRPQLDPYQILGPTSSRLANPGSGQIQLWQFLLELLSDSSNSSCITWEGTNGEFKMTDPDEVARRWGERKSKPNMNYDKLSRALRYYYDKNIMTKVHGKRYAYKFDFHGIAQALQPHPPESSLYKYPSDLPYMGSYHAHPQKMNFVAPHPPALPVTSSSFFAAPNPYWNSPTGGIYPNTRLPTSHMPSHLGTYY
In short: as §1

[5] = target: ELF1 (Homo sapiens, UniProt P32519 1-619)
Chain of ELF1 (P32519 whole entry): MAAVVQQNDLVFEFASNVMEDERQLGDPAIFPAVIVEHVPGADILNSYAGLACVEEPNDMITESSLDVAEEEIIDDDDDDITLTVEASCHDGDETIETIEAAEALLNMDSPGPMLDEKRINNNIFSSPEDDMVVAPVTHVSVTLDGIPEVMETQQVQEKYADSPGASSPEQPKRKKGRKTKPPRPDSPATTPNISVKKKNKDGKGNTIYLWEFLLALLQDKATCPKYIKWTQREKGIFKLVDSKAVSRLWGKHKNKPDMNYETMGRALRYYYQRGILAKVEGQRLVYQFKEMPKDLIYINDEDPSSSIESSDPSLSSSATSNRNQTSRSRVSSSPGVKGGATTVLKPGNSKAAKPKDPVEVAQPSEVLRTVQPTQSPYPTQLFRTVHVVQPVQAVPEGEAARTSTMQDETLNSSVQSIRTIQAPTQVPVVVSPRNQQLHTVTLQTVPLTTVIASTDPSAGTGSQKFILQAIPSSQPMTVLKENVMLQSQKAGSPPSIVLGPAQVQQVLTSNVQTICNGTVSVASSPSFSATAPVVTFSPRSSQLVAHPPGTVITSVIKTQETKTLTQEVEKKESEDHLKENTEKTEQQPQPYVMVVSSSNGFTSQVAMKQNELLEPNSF
In short: as §1

[6] = target: T5, EHF (Homo sapiens, UniProt Q9NZC4 1-300)
T5 sequence: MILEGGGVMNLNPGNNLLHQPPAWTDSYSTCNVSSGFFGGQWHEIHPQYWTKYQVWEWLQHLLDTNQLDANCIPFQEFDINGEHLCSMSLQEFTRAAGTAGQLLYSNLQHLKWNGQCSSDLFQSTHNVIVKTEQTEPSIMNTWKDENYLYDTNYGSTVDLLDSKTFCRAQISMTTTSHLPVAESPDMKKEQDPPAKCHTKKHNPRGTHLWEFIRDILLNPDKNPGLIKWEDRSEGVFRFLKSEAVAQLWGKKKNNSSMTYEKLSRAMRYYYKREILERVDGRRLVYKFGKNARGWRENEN
In short: as §1

[7] = target: SPI1 (Homo sapiens, UniProt P17947 1-270)
In short: as §1

[8] = target: SPIB (Homo sapiens, UniProt Q01892 1-262)
Chain of SPIB (Q01892 whole entry): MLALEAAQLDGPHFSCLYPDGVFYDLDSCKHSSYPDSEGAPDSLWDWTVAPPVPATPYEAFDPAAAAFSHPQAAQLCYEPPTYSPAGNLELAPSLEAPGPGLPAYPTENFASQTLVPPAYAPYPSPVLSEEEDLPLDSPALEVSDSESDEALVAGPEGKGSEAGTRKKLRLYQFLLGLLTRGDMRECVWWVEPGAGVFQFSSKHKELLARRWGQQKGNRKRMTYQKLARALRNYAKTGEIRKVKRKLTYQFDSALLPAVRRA
In short: as §1

[9] = target: T6, ELK3 (Homo sapiens, UniProt P41970 1-407)
T6 sequence: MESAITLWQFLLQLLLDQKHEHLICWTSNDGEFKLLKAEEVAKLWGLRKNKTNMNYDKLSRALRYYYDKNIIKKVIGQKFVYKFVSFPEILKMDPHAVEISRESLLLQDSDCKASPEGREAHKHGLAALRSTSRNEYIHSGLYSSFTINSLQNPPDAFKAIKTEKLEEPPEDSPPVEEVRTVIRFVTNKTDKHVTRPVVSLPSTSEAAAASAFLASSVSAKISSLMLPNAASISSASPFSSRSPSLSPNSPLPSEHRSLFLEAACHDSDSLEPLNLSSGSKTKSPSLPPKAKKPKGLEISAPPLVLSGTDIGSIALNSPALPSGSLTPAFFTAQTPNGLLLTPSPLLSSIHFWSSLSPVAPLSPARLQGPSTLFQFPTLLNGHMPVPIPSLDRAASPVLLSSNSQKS
In short: as §1

[10] = target: T7, FEV (Homo sapiens, UniProt Q99581 1-238)
T7 sequence: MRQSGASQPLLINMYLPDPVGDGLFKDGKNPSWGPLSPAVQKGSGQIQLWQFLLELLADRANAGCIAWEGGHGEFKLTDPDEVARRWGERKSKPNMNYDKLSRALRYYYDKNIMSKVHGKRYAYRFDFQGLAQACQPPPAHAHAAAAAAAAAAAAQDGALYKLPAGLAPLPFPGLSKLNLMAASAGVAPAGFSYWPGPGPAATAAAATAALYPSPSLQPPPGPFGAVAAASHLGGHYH
In short: as §1

[11] = target: ETV5 (Homo sapiens, UniProt P41161 1-510)
Chain of ETV5 (P41161 whole entry): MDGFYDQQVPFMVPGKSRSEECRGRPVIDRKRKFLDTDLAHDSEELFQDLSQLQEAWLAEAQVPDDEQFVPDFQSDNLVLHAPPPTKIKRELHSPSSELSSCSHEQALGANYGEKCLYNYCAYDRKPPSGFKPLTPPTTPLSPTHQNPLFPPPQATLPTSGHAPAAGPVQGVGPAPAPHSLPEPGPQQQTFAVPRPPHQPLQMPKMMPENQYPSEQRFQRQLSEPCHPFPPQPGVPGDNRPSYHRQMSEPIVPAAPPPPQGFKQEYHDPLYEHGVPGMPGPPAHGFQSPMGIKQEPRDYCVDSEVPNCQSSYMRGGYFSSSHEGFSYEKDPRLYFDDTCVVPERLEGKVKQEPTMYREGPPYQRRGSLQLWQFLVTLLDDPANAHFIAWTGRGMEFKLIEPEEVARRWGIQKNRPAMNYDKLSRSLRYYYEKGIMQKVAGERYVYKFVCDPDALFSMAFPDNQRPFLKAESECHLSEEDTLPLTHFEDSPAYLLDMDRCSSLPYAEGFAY
In short: as §1

[12] = target: T8, SPIC (Homo sapiens, UniProt Q8N5J4 1-248)
T8 sequence: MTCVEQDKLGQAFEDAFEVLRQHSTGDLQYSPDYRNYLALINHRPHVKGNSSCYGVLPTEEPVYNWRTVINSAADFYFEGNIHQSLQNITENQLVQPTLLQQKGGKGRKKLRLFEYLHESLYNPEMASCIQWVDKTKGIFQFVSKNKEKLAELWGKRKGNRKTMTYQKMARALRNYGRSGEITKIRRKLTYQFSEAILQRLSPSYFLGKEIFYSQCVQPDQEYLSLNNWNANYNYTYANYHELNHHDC
In short: as §1

[13] = target: ELF4 (Homo sapiens, UniProt Q99607 1-663)
Chain of ELF4 (Q99607 whole entry): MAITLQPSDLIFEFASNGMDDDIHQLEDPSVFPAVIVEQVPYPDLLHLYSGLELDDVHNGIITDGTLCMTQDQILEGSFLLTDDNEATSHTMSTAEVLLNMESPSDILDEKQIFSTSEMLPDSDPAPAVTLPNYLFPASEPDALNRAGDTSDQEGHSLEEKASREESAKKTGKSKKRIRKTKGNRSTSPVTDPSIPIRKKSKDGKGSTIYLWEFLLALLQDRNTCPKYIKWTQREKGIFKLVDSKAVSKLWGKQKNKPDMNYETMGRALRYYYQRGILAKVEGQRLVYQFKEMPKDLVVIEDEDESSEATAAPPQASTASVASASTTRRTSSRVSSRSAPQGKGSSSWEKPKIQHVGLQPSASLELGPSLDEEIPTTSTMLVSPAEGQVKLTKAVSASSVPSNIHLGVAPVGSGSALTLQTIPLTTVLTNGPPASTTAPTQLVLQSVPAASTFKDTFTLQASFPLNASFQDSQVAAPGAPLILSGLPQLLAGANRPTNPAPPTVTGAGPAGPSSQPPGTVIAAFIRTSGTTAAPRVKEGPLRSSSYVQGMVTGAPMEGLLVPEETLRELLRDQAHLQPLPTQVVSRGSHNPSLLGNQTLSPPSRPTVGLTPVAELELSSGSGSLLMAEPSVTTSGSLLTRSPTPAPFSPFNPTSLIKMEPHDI
In short: as §1

[14] = target: T9, ELK4 (Homo sapiens, UniProt P28324-2 1-405)
T9 sequence: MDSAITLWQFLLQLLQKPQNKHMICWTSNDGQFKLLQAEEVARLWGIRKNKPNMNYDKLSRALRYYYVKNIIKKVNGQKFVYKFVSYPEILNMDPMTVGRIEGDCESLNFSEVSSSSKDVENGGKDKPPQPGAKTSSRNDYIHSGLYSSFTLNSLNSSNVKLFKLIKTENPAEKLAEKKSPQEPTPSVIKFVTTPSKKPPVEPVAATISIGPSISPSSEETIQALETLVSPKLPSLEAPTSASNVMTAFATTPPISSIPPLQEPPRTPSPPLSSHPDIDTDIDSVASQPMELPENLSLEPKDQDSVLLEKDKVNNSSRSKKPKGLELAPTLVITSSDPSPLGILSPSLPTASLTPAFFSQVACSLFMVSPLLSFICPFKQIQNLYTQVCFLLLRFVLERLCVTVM
In short: as §1

[15] = target: T10, ETV2 (Homo sapiens, UniProt O00321 1-342)
T10 sequence: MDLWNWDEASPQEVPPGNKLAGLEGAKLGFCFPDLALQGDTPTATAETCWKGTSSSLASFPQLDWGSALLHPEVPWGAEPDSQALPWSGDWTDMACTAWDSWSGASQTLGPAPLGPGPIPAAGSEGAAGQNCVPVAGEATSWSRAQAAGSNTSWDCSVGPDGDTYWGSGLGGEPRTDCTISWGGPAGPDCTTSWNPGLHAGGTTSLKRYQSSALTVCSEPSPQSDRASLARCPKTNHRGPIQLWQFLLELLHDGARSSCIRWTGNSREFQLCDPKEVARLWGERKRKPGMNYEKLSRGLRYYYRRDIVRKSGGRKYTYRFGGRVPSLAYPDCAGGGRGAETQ
In short: as §1

[16] = target: T11, ELF3 (Homo sapiens, UniProt P78545 1-371)
T11 sequence: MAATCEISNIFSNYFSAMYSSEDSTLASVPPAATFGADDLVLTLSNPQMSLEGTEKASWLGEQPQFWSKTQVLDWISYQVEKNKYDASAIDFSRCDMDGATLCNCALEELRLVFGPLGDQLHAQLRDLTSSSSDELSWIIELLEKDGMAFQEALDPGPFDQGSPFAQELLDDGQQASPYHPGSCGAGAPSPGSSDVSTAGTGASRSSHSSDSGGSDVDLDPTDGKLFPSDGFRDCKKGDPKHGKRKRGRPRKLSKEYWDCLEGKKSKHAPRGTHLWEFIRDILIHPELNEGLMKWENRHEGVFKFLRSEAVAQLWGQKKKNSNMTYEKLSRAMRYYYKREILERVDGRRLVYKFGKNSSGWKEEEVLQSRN
In short: as §1

[17] = target: ETV1 (Homo sapiens, UniProt P50549 1-477)
Chain of ETV1 (P50549 whole entry): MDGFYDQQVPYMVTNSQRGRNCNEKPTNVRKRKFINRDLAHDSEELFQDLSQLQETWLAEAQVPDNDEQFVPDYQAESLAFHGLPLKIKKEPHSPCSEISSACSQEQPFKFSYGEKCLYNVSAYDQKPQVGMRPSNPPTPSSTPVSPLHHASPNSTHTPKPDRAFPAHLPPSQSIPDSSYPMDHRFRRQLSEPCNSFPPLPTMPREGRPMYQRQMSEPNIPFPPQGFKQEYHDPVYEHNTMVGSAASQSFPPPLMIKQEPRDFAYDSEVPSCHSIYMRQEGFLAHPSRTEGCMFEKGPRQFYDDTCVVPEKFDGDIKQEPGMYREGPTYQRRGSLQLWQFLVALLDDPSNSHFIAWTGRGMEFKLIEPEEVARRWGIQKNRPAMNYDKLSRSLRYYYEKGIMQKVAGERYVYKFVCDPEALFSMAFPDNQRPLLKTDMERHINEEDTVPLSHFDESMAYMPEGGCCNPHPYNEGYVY
In short: as §1

[18] = target: SPI1 (Homo sapiens, UniProt P17947 1-270); remark: listed apart in the source
In short: as §1

Sequence | binding signal [1] | binding signal [2] | binding signal [3] | binding signal [4] | binding signal [5] | binding signal [6] | binding signal [7] | binding signal [8] | binding signal [9] | binding signal [10] | binding signal [11] | binding signal [12] | binding signal [13] | binding signal [14] | binding signal [15] | binding signal [16] | binding signal [17] | binding signal [18]
GTTCAT | 1.19 fold enrichment (6-mer frequency, TF over GST control) | 1.25 fold enrichment (6-mer frequency, TF over GST control) | 1.19 fold enrichment (6-mer frequency, TF over GST control) | 1.1 fold enrichment (6-mer frequency, TF over GST control) | 1.13 fold enrichment (6-mer frequency, TF over GST control) | 1.17 fold enrichment (6-mer frequency, TF over GST control) | 1.18 fold enrichment (6-mer frequency, TF over GST control) | 1.14 fold enrichment (6-mer frequency, TF over GST control) | 1.15 fold enrichment (6-mer frequency, TF over GST control) | 1.1 fold enrichment (6-mer frequency, TF over GST control) | 1.16 fold enrichment (6-mer frequency, TF over GST control) | 1.15 fold enrichment (6-mer frequency, TF over GST control) | 1.18 fold enrichment (6-mer frequency, TF over GST control) | 1.2 fold enrichment (6-mer frequency, TF over GST control) | 1.01 fold enrichment (6-mer frequency, TF over GST control) | 1.04 fold enrichment (6-mer frequency, TF over GST control) | 1.12 fold enrichment (6-mer frequency, TF over GST control) | –
GGAAGT | 2.88 fold enrichment (6-mer frequency, TF over GST control) | 3.29 fold enrichment (6-mer frequency, TF over GST control) | 2.57 fold enrichment (6-mer frequency, TF over GST control) | 3.6 fold enrichment (6-mer frequency, TF over GST control) | 2.87 fold enrichment (6-mer frequency, TF over GST control) | 3.23 fold enrichment (6-mer frequency, TF over GST control) | – | 3.19 fold enrichment (6-mer frequency, TF over GST control) | 3.36 fold enrichment (6-mer frequency, TF over GST control) | 3.88 fold enrichment (6-mer frequency, TF over GST control) | 3.34 fold enrichment (6-mer frequency, TF over GST control) | 3.41 fold enrichment (6-mer frequency, TF over GST control) | 2.72 fold enrichment (6-mer frequency, TF over GST control) | 2.27 fold enrichment (6-mer frequency, TF over GST control) | 2.85 fold enrichment (6-mer frequency, TF over GST control) | 3.25 fold enrichment (6-mer frequency, TF over GST control) | 3.33 fold enrichment (6-mer frequency, TF over GST control) | 4.86 fold enrichment (6-mer frequency, TF over GST control)
